{"source": "PubChem BioAssay (Tox21)", "note": "Values without a mark were called inactive. Active and inactive are the calls of the source. Calls follow the shape of the dose curve; as a rule, active = well fitted activation curve with a large enough effect in the repeat runs; inconclusive = weak or mixed curves; inactive = flat fitted curve, though single readings scatter. % is scaled to controls: 0 for no effect and ±100 for the full control effect."}
{"assay": "A CellTox Green Cytotoxicity Assay to monitor cytotoxicity in HEK293 cells - 0 hour (AID 1224869); also: nearly all actives have a fitted effect of over 50% in size", "conditions": "CellTox Green fluorescence; series mostly up to 76.8 µM; cytotoxicity: at the top concentration", "from_the_text": "National Center for Advancing Translational Sciences [NCATS]\nNIH Chemical Genomics Center [NCGC]\nU.S. Environmental Protection Agency [EPA]\nNational Institutes of Environmental Health Sciences [NIEHS]\nNational Toxicology Program [NTP]\nCell-based models are critical for drug discovery. Determining the natural cytotoxic effects resulting from test compounds is an essential research activity. A CellTox Green Cytotoxicity Assay to monitor cytotoxicity in real time of continues cell culture during 40 hours of the compound treatment was used to screen Tox21 10K library compounds in Hek293 cells. CellTox Green Cytotoxicity Assay is a nonlytic, homogeneous, biofluorescent method to measure cytotoxicity in cell culture after experimental manipulation. The assay system uses a proprietary asymmetric cyanine dye that is excluded from viable cells but preferentially stains the dead cell's DNA. […] Viable cells produce no appreciable increases in fluorescence. Therefore, the fluorescence signal produced by the binding interaction with dead cell DNA is proportional to cytotoxicity.\nThe mixture of Hek293 cell suspension and reagents were dispensed at 600cells/6 ul/well in 1536-well tissue culture treated black solid bottom plates using a Multidrop dispenser. After the assay plates were incubated at a 37 C/5% CO2 incubator for 5 hours, 23 nL of compounds dissolved in DMSO, positive and negative controls was transferred to the assay plate by a pintool work station. The plates were incubated at 37 C for 40 hours. The fluorescence intensity were measured at 0h, 8h, 16h, 24h, 32h and 40h time points using ViewLux plate reader during compound treatment."}
{"smiles": "CC1=Nc2ccccc2C1(C)C", "cytotoxicity": "-0.502%"}
{"smiles": "CC(C)(C)NSc1nc2ccccc2s1", "cytotoxicity": "-5.7%"}
{"smiles": "CC(CCc1ccccc1)NCC(O)c1ccc(O)c(C(N)=O)c1", "note": "(stereo not given)", "cytotoxicity": "-3.15%"}
{"smiles": "Cc1c(C)c2c(c(C)c1O)CC[C@@](C)(CCC[C@H](C)CCC[C@H](C)CCCC(C)C)O2", "cytotoxicity": "-3.35%"}
{"smiles": "CN1CCN2c3ccccc3Cc3ccccc3C2C1", "note": "(stereo not given)", "cytotoxicity": "-3.78% [at 35.3 µM]"}
{"smiles": "C/C=C/C=C/COC(=O)C(C)C", "cytotoxicity": "-7.44%"}
{"smiles": "COC(=O)c1ccccc1OC", "cytotoxicity": "3.69%"}
{"smiles": "CC(C)=CCC1=C(O)c2ccccc2C(=O)C1=O", "cytotoxicity": "-0.146%"}
{"smiles": "OC/C=C/CO", "cytotoxicity": "-2.32%"}
{"smiles": "CN(C)[C@@H](CCOc1cccc2ccccc12)c1ccccc1", "cytotoxicity": "-7.63% [at 35.3 µM]"}
{"smiles": "O=C(O)O", "cytotoxicity": "2.74% [at 6.97 µM]"}
{"smiles": "Cc1cc(-c2ccc(N=Nc3cc(S(=O)(=O)O)c4ccccc4c3N)c(C)c2)ccc1N=Nc1cc(S(=O)(=O)O)c2ccccc2c1N", "cytotoxicity": "9.33%"}
{"smiles": "c1ccc(SSc2ccccc2)cc1", "cytotoxicity": "0.912%"}
{"smiles": "Cc1ccc(O)c(N)c1", "cytotoxicity": "-1.87%"}
{"smiles": "CCCCCCCCCCCCCCCC[N+](C)(C)CC", "Potency": "inactive"}
{"smiles": "OC[C@@H](O)[C@@H](O)CO", "cytotoxicity": "-0.129%"}
{"smiles": "C=Cc1cccc(C)c1", "Potency": "inactive"}
{"smiles": "CCOC(=O)NNc1ccc(N(CC)CC(C)O)nn1", "note": "(stereo not given)", "cytotoxicity": "-6.63% [at 35.3 µM]"}
{"smiles": "CN(C)C(=O)COC(=O)Cc1ccc(OC(=O)c2ccc(N=C(N)N)cc2)cc1", "cytotoxicity": "-0.269% [at 35.3 µM]"}
{"smiles": "CC[N+](CC)(CC)CCOc1ccc(/C=C/c2ccccc2)cc1", "cytotoxicity": "-14.6% [at 35.3 µM]"}
{"smiles": "O=[N+]([O-])c1ccc(O)cc1C(F)(F)F", "cytotoxicity": "-0.958%"}
{"smiles": "CCN1C(=O)c2ccccc2C1Nc1ccc(OCCN2CCCCC2)cc1", "note": "(stereo not given)", "cytotoxicity": "1.49% [at 35.3 µM]"}
{"smiles": "CCCCOC(=O)CC", "cytotoxicity": "3.32%"}
{"smiles": "O=C(O)c1cc(N=Nc2ccc([N+](=O)[O-])cc2)ccc1O", "cytotoxicity": "0.447%"}
{"smiles": "CN(C)c1ccc(C(=C2C=CC(=[N+](C)C)C=C2)c2ccc(N(C)C)cc2)cc1", "Potency": "inactive"}
{"smiles": "CCCC(=O)OCOC(=O)C1=C(C)NC(C)=C(C(=O)OC)C1c1cccc(Cl)c1Cl", "note": "(stereo not given)", "cytotoxicity": "-2.37% [at 35.3 µM]"}
{"smiles": "CN1CCCCC1CCN1c2ccccc2Sc2ccc(S(C)=O)cc21", "note": "(stereo not given)", "cytotoxicity": "-0.852% [at 35.3 µM]"}
{"smiles": "CCCCCC/C=C\\CCCCCCCC(=O)O", "cytotoxicity": "0.523%"}
{"smiles": "CCCCC/C=C\\C/C=C\\CCCCCCCC(=O)O", "Potency": "inactive"}
{"smiles": "O=C(O)c1cccc(C(F)(F)F)c1", "cytotoxicity": "0.933%"}
{"smiles": "Nc1ccc(NCCO)c([N+](=O)[O-])c1", "cytotoxicity": "-6.03%"}
{"smiles": "CC(C)Cn1cnc2c(N)nc3ccccc3c21", "cytotoxicity": "4.66% [at 15.8 µM]"}
{"smiles": "CCCCCc1ccc(Cl)cc1", "cytotoxicity": "0.553%"}
{"smiles": "CC(C)(C)c1ccc(C(O)CCCN2CCC(C(O)(c3ccccc3)c3ccccc3)CC2)cc1", "note": "(stereo not given)", "cytotoxicity": "4.69% [at 35.3 µM]"}
{"smiles": "O=C(c1ccc(O)c(O)c1)c1ccc(O)cc1O", "cytotoxicity": "-0.806%"}
{"smiles": "O=C1c2ccccc2C(=O)N1SC1CCCCC1", "Potency": "inactive"}
{"smiles": "O=C1CCc2ccc(OCCCCN3CCN(c4cccc(Cl)c4Cl)CC3)cc2N1", "cytotoxicity": "0.0382% [at 35.3 µM]"}
{"smiles": "OC[C@H]1O[C@H](O[C@H]2O[C@H](CO)[C@@H](O)[C@H](O)[C@H]2O)[C@H](O)[C@@H](O)[C@@H]1O", "cytotoxicity": "2.23%"}
{"smiles": "O=[N+]([O-])c1cccc(C(F)(F)F)c1", "cytotoxicity": "-4.77%"}
{"smiles": "c1ccsc1", "cytotoxicity": "-1.41%"}
